Compound activity from PubChem.
Shown are actives, neighbours in structure and some others; about 2.8% of the full set was active somewhere.
CtBP-E1A inh: qHTS Assay for Inhibitors of the CtBP/E1A Interaction; CtBP / adenovirus E1A interaction (AlphaScreen); AlphaScreen GST-E1A/His-CtBP binding, 1536-well; hits give low values; activity change, % (concentration not given with the values); actives 0.49% (n = 340,000); AID 651724, 2012; in the data active = activity change below about -65%; inconclusive = mostly about -30% to -63%; also: % is scaled to controls: 0 for no effect and ±100 for the full control effect
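In 5 uL wells, 23 nL compound meets equimolar GST-E1A and His-CtBP (5X stock 125 nM each) for 2 h, 37 °C. Beads (5X, 50 ug/mL) then 1 h, 37 °C, dark.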
S2 tox: Viability Counterscreen for Primary qHTS for Inhibitors of ATXN expression | Potency, µM (top dose mostly 56.7 µM), usual class: cytotoxic | actives 0.49% (n = 400,000) | S2 cells (HEK-293 line with an ATXN2-luciferase reporter) viability, CellTiter-Fluor protease fluorescence, 24 h; also: potency is read from the fitted curve at half-maximal effect; nearly all actives have a fitted effect of over 40% in size
HepG2 tox: qHTS for Inhibitors of TGF-b: Cytotox Counterscreen | HepG2 CAGA-GFP viability, ATP luminescence, 18 h | Potency, µM (series often up to 46.1 µM), without a hit: at the highest dose activity change, negative = cytotoxicity, usual class: cytotoxic | actives 0.76% (n = 410,000) | AID 588856, 2011; also: potency is read from the fitted curve at half-maximal effect
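CellTiter-Glo luminescence gave cytotoxicity after 18 hours at 37 degrees C. The cells were HepG2 CAGA-GFP in 1% FBS DMEM, stimulated with 500 pg/mL TGF-beta after compound addition. %Activity was normalised to no-cell wells (complete cell-killing) and DMSO (no toxicity), and curves were fitted and classified.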
TGFb inhibitor: qHTS for Inhibitors of TGF-b | HepG2 CAGA-GFP TGF-b/SMAD3 reporter, GFP fluorescence, 18 h; TGF-beta stimulated, 500 pg/mL final | Potency, µM (series often up to 46.1 µM), for inactives: top-dose activity, negative = inhibition, hits mostly inhibitors | actives 1.2% (n = 410,000) | AID 588855, 2011; also: potency is read from the fitted curve at half-maximal effect; % is scaled to controls: 0 for no effect and ±100 for the full control effect; nearly all actives have a fitted effect of over 65% in size
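Using HEPG2 CAGA-GFP reporter cells at 1000 cells/well, we pinned test compounds, stimulated with recombinant TGF-beta (500 pg/mL final) and measured total well GFP after 18 h.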
ATXN2 expr inh: Primary qHTS for Inhibitors of ATXN expression; HEK-293 ATXN2-luciferase reporter, luminescence, 24 h; Potency, µM (titrated, usually from 57 µM), for inactives: at the highest dose activity change, negative = inhibition, usual class: inhibitors; actives 0.72% (n = 360,000); also: potency is read from the fitted curve at half-maximal effect; % is scaled to controls: 0 for no effect and ±100 for the full control effect; nearly all actives have a fitted effect of over 55% in size
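qHTS (up to 57 uM final) was run with 24 h compound exposure of reporter cells at 37 °C. Each well was multiplexed: SteadyGlo luminescence measured ATXN2-luciferase expression after a fluorogenic Gly-Phe-AFC viability readout (25 uM final).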
Six1-Eya2 inh: qHTS Assay for Inhibitors of the Six1/Eya2 Interaction | Homeobox protein SIX1 (Homo sapiens) + Protein phosphatase EYA2 (Homo sapiens), … | AlphaScreen GST-Six1/His-Eya2 binding, biochemical; hits give low values | activity change, % (concentration not given with the values) | actives 0.56% (n = 360,000); in the data active = activity change below about -65%; inconclusive = mostly about -30% to -63%; also: % is scaled to controls: 0 for no effect and ±100 for the full control effect
Target sequence (O00167 whole entry, looked up): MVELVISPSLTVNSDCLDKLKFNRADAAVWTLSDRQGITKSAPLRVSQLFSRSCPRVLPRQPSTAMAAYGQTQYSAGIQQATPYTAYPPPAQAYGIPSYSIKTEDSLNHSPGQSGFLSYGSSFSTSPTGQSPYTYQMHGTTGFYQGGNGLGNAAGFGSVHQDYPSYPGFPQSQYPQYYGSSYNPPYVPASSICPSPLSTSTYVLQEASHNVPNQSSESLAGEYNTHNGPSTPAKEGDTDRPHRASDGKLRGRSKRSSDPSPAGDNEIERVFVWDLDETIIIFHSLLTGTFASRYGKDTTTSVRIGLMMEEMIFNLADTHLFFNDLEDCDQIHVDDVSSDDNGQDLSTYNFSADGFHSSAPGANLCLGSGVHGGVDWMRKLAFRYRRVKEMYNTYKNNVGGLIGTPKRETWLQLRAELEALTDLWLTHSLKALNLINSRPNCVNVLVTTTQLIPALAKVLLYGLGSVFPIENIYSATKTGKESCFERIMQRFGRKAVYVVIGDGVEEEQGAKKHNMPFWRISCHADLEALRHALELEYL
Target sequence (Q15475 whole entry, looked up): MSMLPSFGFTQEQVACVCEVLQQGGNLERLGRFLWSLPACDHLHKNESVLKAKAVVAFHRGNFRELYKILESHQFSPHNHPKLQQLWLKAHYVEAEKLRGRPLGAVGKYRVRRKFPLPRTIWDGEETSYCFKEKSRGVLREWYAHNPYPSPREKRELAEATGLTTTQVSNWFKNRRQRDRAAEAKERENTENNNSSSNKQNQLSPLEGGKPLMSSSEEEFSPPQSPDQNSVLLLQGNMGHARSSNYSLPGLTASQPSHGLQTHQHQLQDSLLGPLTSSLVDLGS
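Compounds are tested against tagged Six1 and Eya2 proteins bridged by glutathione donor and nickel acceptor beads; after a one-hour incubation at 37 °C without light, AlphaScreen emission is recorded.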
Numbers without * were called inactive; i = inactive; u = inconclusive; x = no result shown; [ ] = another dose, or the depositor's remark. Unless noted, calls follow the shape of the dose curve; as a rule, active = well fitted curve in the direction sought with a large enough effect; inconclusive = small, poorly fitted or top-dose-only effect, or another doubt; inactive = no such curve, though single readings can be large; an effect the other way counts as inactive or inconclusive.

SMILES | CtBP-E1A inh | S2 tox | HepG2 tox | TGFb inhibitor | ATXN2 expr inh | Six1-Eya2 inh
Cc1onc(-c2ccccc2)c1C(=O)N/N=C/c1ccc([N+](=O)[O-])s1 | -2 | i | 10µM* | u | u | -19
OC1c2cc(Br)ccc2N=C2CCCN21 (stereo not drawn) | x | 16µM* | -104% | u | x | 5
Cc1nn(Cc2cccc(F)c2)c(C)c1NC(=O)c1ccc(COc2ccccc2Cl)cc1 | 6 | u | 2% | u | 3.2µM* | -1
COc1cc(OC)c(OC)cc1CN1CCCC(n2cc(C(=O)N3CCCCC3)nn2)C1 (stereo not drawn) | x | i | x | x | x | x
Cc1cc(C(=O)COC(=O)c2ccccc2Br)c(C)n1CC1CCCO1 (stereo not drawn) | -14 | i | -10% | -8% | -24% | -13
O=C(c1ccc(Cl)cc1)N1CCC2CC1c1cc(-c3ccccc3)ccc12 (stereo not drawn) | 16 | i | -17% | 20µM* | -12% | 4
CCOCCOc1cc(NCc2ccccc2)c2ncn(C(C)C)c2c1 | -28 | u | -111% | u | u | -27
COc1ccccc1NC(=S)NCCC(c1ccccc1)c1ccccc1 | x | i | -14% | 13µM* | x | -9
COc1ccc(OC)c(NC(=O)C2(C)CCN2Cc2cccc(OC)c2F)c1 (stereo not drawn) | -20 | u | -10% | -19% | u | -29
CCOC(=O)c1c(-c2ccccc2)c2cc(OC)ccc2n1CCCN(C)C | x | i | 18µM* | u | x | -3
C[n+]1c2n(c3ccccc31)N=C(c1cc(C(C)(C)C)c(O)c(C(C)(C)C)c1)CS2 | -5 | 22µM* | -160% | 6.3µM* | u | -10
CSc1nnc(NC(=O)c2nc(S(=O)(=O)Cc3cccc(C)c3)ncc2Cl)s1 | -3 | 22µM* | -76% | u | 28µM* | -27
CCOc1cc(NC(=O)c2cccs2)c(OCC)cc1NC(=O)CCC(=O)NCc1ccccn1 | 3 | i | -4% | 7% | -19% | 8
CCOc1cc(/C=N/Nc2ncnc(Cl)c2N)ccc1O | u | u | 0% | -11% | 38% | u
O=c1oc2ccccc2cc1-c1ccc(O)cc1 | 7 | i | -3% | 3% | 64% | -1
CN(C)/[N+]([O-])=N/Oc1cc(F)c([N+](=O)[O-])cc1[N+](=O)[O-] | x | x | -11% | -10% | x | x
CCOC(=O)CN1C(c2ccc(O)cc2)Nc2ccc(Br)cc2C1c1ccccc1 (stereo not drawn) | -16 | 20µM* | -96% | u | u | -13
N#C/C(=C(/O)COC(=O)CSc1ccc(Cl)cc1)c1nc2ccccc2[nH]1 | -17 | 14µM* | -14% | 17% | 28µM* | -7
Cc1cc(NC(=S)N(CCCN2CCOCC2)Cc2ccco2)ccc1Cl | 4 | i | 8% | u | -11% | -5
O=c1c2ccccc2nc(N2CCN(c3cccc(Cl)c3)CC2)n1-c1ccccc1 | x | x | -47% | 7.1µM* | x | x
CCCc1cc(C(=O)Cc2ccc(C(=O)OCC)o2)c(O)cc1O | 5 | i | -7% | -5% | -2% | 1
O=C(NCc1nnc2n1CCN(Cc1ccnc3ccccc13)CC2)c1cccc(F)c1 | x | i | x | x | x | x
N#CC1=C(N)Oc2cc3ccccc3cc2C1c1cccnc1 (stereo not drawn) | -5 | i | -12% | u | u | -3
CC(C)C(=O)Nc1ncc(-c2cc(C(F)F)nn2-c2c(Cl)cccc2Cl)s1 | x | x | x | x | -1% | x
COc1ccc2sc(-c3ccc(N(C)C)cc3)c(C#CC(C)(C)O)c2c1 | 15 | x | -27% | -24% | 8% | 19
CCOC(=O)c1cc(C)n(CC2CCC(C(=O)Nc3ccccc3OC)CC2)c1C (stereo not drawn) | x | x | -22% | 11µM* | x | x
O=C(O)C(=O)Nc1cccc(C2=NN=N[N]2)c1 | x | i | x | x | -5% | x
